Shown are actives, neighbours in structure and some others; about 2.2% of the full set was active somewhere.
Rce1 inhib – blocks yeast Ras-converting enzyme; calls only; hit rate 0.27% among 290,000; Q03530; yeast membranes, quenched prenylated peptide cleavage fluorescence;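 active means fall in fluorescence gain of 50% or more versus controls, with final raw signal at or below 3038400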;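 further: plate controls were neutral control wells for no effect and wells lacking membranes for full effect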
GC-B act – GC-B (human) receptor activation | P20594 | HEK293-GC-B cells, CNP EC30, cGMP TR-FRET; 0% at EC30 CNP, 100% saturating CNP | activation, % at 10 µM | hit rate 0.11% among 370,000;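 active means activation at 10 µM reaching about 35% in either raw or pattern-adjusted values, limit read from the data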
GC-A act – GC-A (human) enzyme activation. activation, % at 10 µM. AID 1671463. hit rate 0.14% among 370,000. P16066. HEK293 GC-A cells, cGMP TR-FRET, EC30 ANP; 0% at EC30 ANP, 100% saturating ANP; in the data active means activation above about 40%
PLC-gamma1 inh – inhibitors of human phospholipase C gamma1; hit rate 0.84% among 370,000; P19174; purified PLC-gamma1, fluorogenic substrate, fluorescence; AID 720700; inhibition, % at 12.2 µM; in the data active means inhibition above about 9.5%
PLC-beta3 inh – PLC-beta3 (human) inhibition, primary screen; Purified PLC-beta3, fluorogenic substrate, fluorescence; AID 720704; hit rate 0.18% among 370,000; Q01970; inhibition, % at 12.2 µM; in the data active means inhibition above about 11%;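 further: 0% = median of compound wells on plate and 100% = full blocker control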
PfM18AAP inh-1 – blocks P. falciparum M18 aspartyl aminopeptidase; recombinant PfM18AAP, H-Glu-NHMec fluorogenic cleavage; inhibition, % at 7.35 µM; hit rate 1.2% among 290,000; AID 1822;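 active means inhibition above the campaign mean inhibition over all tested compounds plus 3 SD, cut at about 28% in these data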;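 further: 0% = plate median of test compound wells and 100% = 2 mM ZnCl2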
PfM18AAP inh-2 – PfM18AAP inhibition, confirmation | shares compounds with PfM18AAP inh-1 | recombinant PfM18AAP, H-Glu-NHMec fluorogenic cleavage | inhibition, % at 7.35 µM | hit rate 28% among 2,400 | AID 2170;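 active means mean inhibition over replicate wells above the hit cutoff set for the earlier primary screen, cut at about 29% in these data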;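 further: 0% = median of test compound wells and 100% = 2 mM ZnCl2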
CTSL1 counter – counter-screen for PFM18AAP inhibitors: confirmation of human cathepsin L inhibitors; shares compounds with PfM18AAP inh-1; inhibition, % at 5.96 µM; 2,400 tested, under 10 active; purified cathepsin L1, Z-Leu-Arg-MCA fluorescence; AID 2178;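 active means average inhibition across replicates above the hit cutoff set in the earlier primary screen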;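 further: 0% = median of test compound wells and 100% = Z-Phe-Ala-diazomethylketone 1 µM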
* hit, by the source's call; i = inactive; · = no result given.

SMILES	Rce1 inhib	GC-B act	GC-A act	PLC-gamma1 inh	PLC-beta3 inh	PfM18AAP inh-1	PfM18AAP inh-2	CTSL1 counter
Cn1c(N)c(C(=O)N/N=C/c2ccccc2)sc1=S	i	-8.2	3.9	-10.7	-16.2	33.5*	-34.8	1.9
CCCCNC(=O)C[C@H]1C[C@@]2(C(=O)OC)C(=C[C@H](C(C)C)O[C@@H]2C2CC2)N(CCC2=CCCCC2)C1=O	·	1.8	-4.7	-0.3	5.5	·	·	·
CN=C1S/C(=C/c2cc(C)n(-c3ccc(Cl)cc3F)c2C)C(=O)N1C	·	-26.4	-19.5	-10.6	-18.8	·	·	·
FC(F)(F)c1ccc(N/N=C/c2cccnc2)nc1	i	-6.6	5.6	0.0	-6.6	3.1	·	·
C/C(=N\NC(=O)CC#N)c1ccc(Oc2ccccc2)cc1	i	-0.5	1.9	0.1	0.2	33.0*	-27.8	2.2
CC(NCc1ccco1)C(=O)N1CCCC1 (stereo not given)	·	-8.5	0.7	-3.0	-3.4	·	·	·
CCN(CC)S(=O)(=O)c1ccc2oc(SCC(=O)NC3CC3)nc2c1	i	5.4	0.8	-1.8	-5.1	32.0*	-24.2	-8.4
Cc1cccc(-c2nnc(SCc3cccc4ccccc34)n2-c2ccc(Cl)cc2)c1	·	-9.4	-24.0	2.1	-1.3	·	·	·
CC(=O)NC(c1ccco1)c1ccc2cccnc2c1O (stereo not given)	i	·	·	·	·	47.8*	-13.4	5.2
O=C(Nc1nc(=O)c2ccccc2s1)c1ccccc1	i	-2.6	2.8	-1.5	-3.0	42.9*	-56.3	-8.4
CC(C)C[C@H]1COc2cc(Br)ccc2S(=O)(=O)N1Cc1cn(Cc2ccc(Br)cc2)nn1	·	-2.3	1.7	0.6	2.1	·	·	·
O=C(NCc1ccc(F)cc1)Nc1nnc([C@@H]2C[C@H](O)[C@@H](CO)O2)s1	·	4.0	0.1	-2.4	1.2	·	·	·
COc1cc(/C=N/Nc2nc(C)nc3c2cnn3-c2ccccc2)ccc1O	·	-14.2	-4.5	i	i	32.8*	-26.3	0.1
CN(C)c1ccc(C(=O)NNC(=O)Nc2ccccc2)cc1	i	-2.4	-1.0	6.7	1.0	55.1*	30.6*	-10.1
Cc1ccc(NC(=S)c2ccc3ccccc3n2)c(C)c1	i	-7.8	-0.2	3.5	-4.5	42.1*	-1.4	2.4
Cc1cc(C)nc(SCC(=O)Nn2cnnc2)n1	i	4.3	2.2	-1.9	3.9	52.8*	40.5*	-5.4
COc1ccc(CN2C(=O)N3Cc4ccc(C)cc4C3CS2(=O)=O)cc1 (stereo not given)	·	3.5	0.7	0.1	1.2	·	·	·
CCOC(=O)c1c(-c2cccs2)csc1N	i	1.1	-3.5	-3.2	-7.0	36.0*	-41.8	-1.9
O=C1C2Sc3[nH]c(=O)sc3C(c3ccccc3)C2C(=O)N1c1ccc(Cl)cc1 (stereo not given)	·	-1.8	0.3	-4.1	-6.8	36.1*	-14.5	-3.8
CC[C@H](CCCc1ccc(F)cc1)CN(Cc1ccc(OC)cc1)S(=O)(=O)c1ccc(C)cc1	·	2.8	-1.2	4.0	1.8	·	·	·
N#Cc1ccc(OCCCN2CCC(C(O)(C3=CCCC3)c3ccccc3)CC2)cc1 (stereo not given)	·	-18.7	-14.2	3.6	7.5	·	·	·
COc1cc(/C=N/n2c(-c3ccc4c(c3)NC(=O)CO4)csc2=Nc2cccc(C)c2)ccc1O	i	10.2	3.5	-41.8	-62.2	12.8	·	·
CC(C)N=c1scc(-c2ccco2)n1/N=C/c1ccc(O)c(O)c1	·	-0.2	-3.0	-20.4	-24.6	44.8*	48.6*	-0.4
Cc1cccc(NC(=O)CSc2cn[nH]n2)c1	i	-0.7	2.0	3.7	-1.9	13.0	·	·
OCCN1CCN(C(=S)c2ccc(Cl)c(Cl)c2)CC1	i	4.8	-0.7	2.1	2.4	49.2*	4.5	-4.6
SMILES	Rce1 inhib	GC-B act	GC-A act	PLC-gamma1 inh	PLC-beta3 inh	PfM18AAP inh-1	PfM18AAP inh-2	CTSL1 counter
O=C(O)c1cn[nH]c1-n1cnnn1	i	5.1	3.9	4.4	2.2	65.0*	64.6*	-6.1
Cc1nn(-c2ccccc2)c2sc(C(=O)N3CCC4(CC3)OCCO4)cc12	·	4.4	3.2	7.4	-0.1	·	·	·
CCc1ccc(Oc2c(Cl)cnn(-c3ccc(C)cc3)c2=O)cc1	·	11.9	11.3	-9.0	-12.2	·	·	·
COc1ccc(C=Nn2c(-c3ccc(F)cc3)n[nH]c2=S)c(OC)c1OC	·	-11.7	-0.9	4.1	-3.7	·	·	·
COc1cc(C(=S)N2CCN(c3ccccc3Cl)CC2)cc(O)c1O	i	-1.6	-4.6	-2.3	-5.9	54.3*	45.1*	-1.1
CC(=O)N(c1ccc2oc(=O)sc2c1)S(=O)(=O)c1ccc(C(=O)O)cc1	i	1.5	3.5	0.5	-8.3	46.0*	8.2	-3.2
O=C(CNC(=O)c1cccs1)NCC(=O)OCC(=O)c1ccc([N+](=O)[O-])cc1	i	7.7	0.9	-0.3	-0.5	46.2*	-14.6	-3.3
COc1cccc(OC)c1OCc1cc(C2C3CCCC=C3C(C#N)=C(N)C2(C#N)C#N)c(C)cc1C (stereo not given)	i	-3.5	-9.1	-37.7	-47.9	36.2*	-53.7	-4.3
COc1ccc(S(=O)(=O)N2c3ccc(F)cc3CCC2C)cc1 (stereo not given)	i	-20.3	-21.6	0.9	-2.9	·	·	·
CNC(=O)C[C@H]1CC[C@H]2[C@@H](COc3ccc(NC(=O)Nc4ccccc4)cc3C(=O)N2C)O1	·	-5.1	6.0	4.1	2.5	·	·	·
C[C@@H]1COc2cc(Br)ccc2S(=O)(=O)N1Cc1cn(Cc2ccc(Br)cc2)nn1	·	-4.6	-9.2	2.3	0.2	·	·	·
CCCCCCCCCCCCN1CCSCCS1(=O)=O	·	10.4	1.9	-0.4	3.5	·	·	·
NNc1nnc2c3cc(F)ccc3n(CCc3ccccc3)c2n1	i	0.9	-6.6	3.0	-3.0	44.0*	3.0	5.9
COCCn1nnnc1C(c1ccc(OC)cc1OC)N1CCN(c2ccccc2)CC1 (stereo not given)	i	2.6	-1.7	5.9	2.5	-2.5	·	·
Cc1cc(NN)nc(NS(=O)(=O)c2ccccc2)n1	i	2.8	1.4	-5.7	-8.6	34.5*	4.4	-4.1
NC(=O)N/N=C\c1cc(Br)ccc1O	i	6.2	-2.0	-100.8	-108.1	0.1	·	·
Cc1cccc(C)c1-n1nnnc1C1(C)Cn2nccc2C(=O)N1Cc1ccc(F)cc1 (stereo not given)	·	-2.9	-1.0	-0.8	2.0	·	·	·
COCCNC(=S)N(C)[C@H]1C[C@H]2c3[nH]c4c(-c5ccc6c(c5)OCO6)cccc4c3CCN2C[C@H]1[C@H](C)O	·	-1.8	-9.9	-10.5	-12.7	·	·	·
